# Results with a measured potency or affinity are listed apart. Activity calls are given as the source filed them.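 Rule for the calls: active = TRPC4 ion channel inhibited over 30% at some tested dose, with a fitted dose response curve; inactive = no inhibition or no dose response curve.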
# Biological target: Short transient receptor potential channel 4 (Mus musculus) (UniProt Q9QUQ5)
# Assay: TRPC4 inhibitor concentration-response, dose response, cell-based, HEK293 TRPC4/mu-opioid, DAMGO stimulus, Fluo-4 (AID 492994)
# Short transient receptor potential channel 4 (Mus musculus), sequence (Q9QUQ5 whole entry, looked up): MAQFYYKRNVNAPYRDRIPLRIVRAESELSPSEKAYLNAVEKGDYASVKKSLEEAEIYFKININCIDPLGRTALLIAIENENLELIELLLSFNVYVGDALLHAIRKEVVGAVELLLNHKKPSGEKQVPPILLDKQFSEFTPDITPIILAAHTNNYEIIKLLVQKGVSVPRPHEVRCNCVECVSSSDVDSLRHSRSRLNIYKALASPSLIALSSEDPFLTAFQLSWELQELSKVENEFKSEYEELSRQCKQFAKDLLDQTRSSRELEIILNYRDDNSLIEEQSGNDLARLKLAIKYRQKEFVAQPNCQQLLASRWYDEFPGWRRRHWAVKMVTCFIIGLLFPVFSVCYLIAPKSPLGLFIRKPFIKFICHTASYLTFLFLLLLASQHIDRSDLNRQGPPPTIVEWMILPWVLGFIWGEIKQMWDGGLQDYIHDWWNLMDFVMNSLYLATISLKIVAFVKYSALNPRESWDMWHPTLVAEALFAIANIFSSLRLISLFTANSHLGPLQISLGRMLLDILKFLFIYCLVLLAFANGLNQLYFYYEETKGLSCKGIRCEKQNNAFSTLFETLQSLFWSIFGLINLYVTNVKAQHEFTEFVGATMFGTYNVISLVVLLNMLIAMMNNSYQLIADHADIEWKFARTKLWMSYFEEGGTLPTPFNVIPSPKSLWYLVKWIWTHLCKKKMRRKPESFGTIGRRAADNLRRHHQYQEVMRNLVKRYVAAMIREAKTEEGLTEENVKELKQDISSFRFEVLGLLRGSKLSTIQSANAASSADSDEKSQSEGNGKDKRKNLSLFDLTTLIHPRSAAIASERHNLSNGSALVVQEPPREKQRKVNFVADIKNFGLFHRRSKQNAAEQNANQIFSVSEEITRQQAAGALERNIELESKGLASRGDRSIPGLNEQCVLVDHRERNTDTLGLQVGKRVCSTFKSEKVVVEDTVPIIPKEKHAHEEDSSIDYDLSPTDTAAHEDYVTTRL
row,SMILES,outcome
1,Cc1cc(N2CCN(C)CC2)nc2ccccc12,inactive
2,Cc1cc(N2CCNCC2)nc2ccccc12,inactive
